{
  "source": "PubChem BioAssay (NCATS)",
  "note": "Inconclusive results are not listed. A number with no mark means an inactive call. Calls follow the shape of the dose curve; as a rule, active = well fitted inhibition curve with a large enough effect; inconclusive = small, poorly fitted or top-dose-only effect; inactive = flat fitted curve, though single readings scatter. % is scaled to controls: 0 for no effect and ±100 for the full control effect.",
  "data": [
    {"test": "Drug repurposing screens with cells derived from glioblastoma tumor samples (AID 1345199); also: nearly all actives have a fitted effect of over 40% in size", "conditions": "GBM patient neurospheres viability, ATP luminescence, 48 h; at 20 µM (top of the series); tumour line C", "method_in_brief": "(§1)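 Four patient lines of CD133+ GBM neurospheres were screened at several concentrations; hits were retested in those lines plus three slower-growing GBM lines, using 48-hour treatment and ATP-based viability.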", "units": {"activity, negative = cell killing": "%"}, "values": [
      {"smiles": "O=C(CCCN1CCC(O)(c2ccc(Br)cc2)CC1)c1ccc(F)cc1", "activity, negative = cell killing": 5.41},
      {"smiles": "CCCCOc1ccc(C(=O)CCN2CCCCC2)cc1", "activity, negative = cell killing": -2.49},
      {"smiles": "CCOc1ccc(Cc2nccc3cc(OCC)c(OCC)cc23)cc1OCC", "activity, negative = cell killing": 6.5},
      {"smiles": "CCN(CCCc1ccccc1)CCCc1ccccc1", "activity, negative = cell killing": -18.9},
      {"smiles": "CN1CCN(CCCN2c3ccccc3Sc3ccc(S(=O)(=O)N(C)C)cc32)CC1", "activity, negative = cell killing": 3.3},
      {"smiles": "CC(=O)c1ccc2c(c1)N(CCCN1CCC(CCO)CC1)c1ccccc1S2", "activity, negative = cell killing": 17.8},
      {"smiles": "CN(C(=O)CN(CCO)CC(=O)N(C)C(C)(C)Cc1ccccc1)C(C)(C)Cc1ccccc1", "activity, negative = cell killing": 7.73}
    ]},
    {"test": "Drug repurposing screens with cells derived from glioblastoma tumor samples (AID 1345199); also: nearly all actives have a fitted effect of over 40% in size", "conditions": "GBM patient neurospheres viability, ATP luminescence, 48 h; at 21.2 µM (top of the series); tumour line B", "method_in_brief": "as §1", "units": {"activity, negative = cell killing": "%"}, "values": [
      {"smiles": "CCN(CCCc1ccccc1)CCCc1ccccc1", "activity, negative = cell killing": 2.05},
      {"smiles": "CN1CCN(CCCN2c3ccccc3Sc3ccc(S(=O)(=O)N(C)C)cc32)CC1", "activity, negative = cell killing": -12.4},
      {"smiles": "CC(=O)c1ccc2c(c1)N(CCCN1CCC(CCO)CC1)c1ccccc1S2", "activity, negative = cell killing": -21.7},
      {"smiles": "CN(C(=O)CN(CCO)CC(=O)N(C)C(C)(C)Cc1ccccc1)C(C)(C)Cc1ccccc1", "activity, negative = cell killing": -8.65}
    ]},
    {"test": "Drug repurposing screens with cells derived from glioblastoma tumor samples (AID 1345199); also: nearly all actives have a fitted effect of over 40% in size", "conditions": "GBM patient neurospheres viability, ATP luminescence, 48 h; at 45.9 µM (top of the series); tumour line B", "method_in_brief": "as §1", "units": {"activity, negative = cell killing": "%"}, "values": [
      {"smiles": "O=C1OCCN1/N=C/c1ccc([N+](=O)[O-])o1", "activity, negative = cell killing": 4.9},
      {"smiles": "CCN(CC)CCOC(=O)C(c1ccccc1)C1CCCCC1", "note": "(configuration not stated)", "activity, negative = cell killing": -15},
      {"smiles": "CC(O)(P(=O)(O)O)P(=O)(O)O", "activity, negative = cell killing": -12.4},
      {"smiles": "COC1=CC(=O)C[C@@H](C)[C@]12Oc1c(Cl)c(OC)cc(OC)c1C2=O", "activity, negative = cell killing": -17.6},
      {"smiles": "C[C@H]1C[C@H]2[C@@H]3CCC4=CC(=O)C=C[C@]4(C)[C@@]3(Cl)[C@@H](O)C[C@]2(C)[C@@]1(O)C(=O)CO", "activity, negative = cell killing": -17},
      {"smiles": "O=C(COc1ccc(Cl)cc1)N1CCN(Cc2ccc3c(c2)OCO3)CC1", "activity, negative = cell killing": -2.59},
      {"smiles": "C[C@]12CCC(=O)C=C1[C@@H]1C[C@@H]1[C@H]1[C@@H]3[C@@H]4C[C@@H]4[C@@]4(CCC(=O)O4)[C@@]3(C)CC[C@@H]12", "activity, negative = cell killing": -20.2},
      {"smiles": "COc1cccc2c1C(=O)c1c(O)c3c(c(O)c1C2=O)C[C@@](O)(C(=O)CO)C[C@@H]3O[C@H]1C[C@H](N)[C@H](O)[C@H](C)O1", "activity, negative = cell killing": -6.08},
      {"smiles": "c1ccc(CNCCNCc2ccccc2)cc1", "activity, negative = cell killing": -9.72},
      {"smiles": "C=C1C[C@H]2[C@@H]3C=C(C)C4=CC(=O)CC[C@]4(C)[C@H]3CC[C@]2(C)[C@@]1(OC(C)=O)C(C)=O", "activity, negative = cell killing": -28.2}
    ]},
    {"test": "Drug repurposing screens with cells derived from glioblastoma tumor samples (AID 1345199); also: nearly all actives have a fitted effect of over 40% in size", "conditions": "GBM patient neurospheres viability, ATP luminescence, 48 h; at 45.9 µM (top of the series); tumour line D", "method_in_brief": "as §1", "units": {"activity, negative = cell killing": "%"}, "values": [
      {"smiles": "O=C1OCCN1/N=C/c1ccc([N+](=O)[O-])o1", "activity, negative = cell killing": -7.13},
      {"smiles": "CC(O)(P(=O)(O)O)P(=O)(O)O", "activity, negative = cell killing": 0.0097},
      {"smiles": "COC1=CC(=O)C[C@@H](C)[C@]12Oc1c(Cl)c(OC)cc(OC)c1C2=O", "activity, negative = cell killing": -7.65},
      {"smiles": "C[C@H]1C[C@H]2[C@@H]3CCC4=CC(=O)C=C[C@]4(C)[C@@]3(Cl)[C@@H](O)C[C@]2(C)[C@@]1(O)C(=O)CO", "activity, negative = cell killing": -11.6},
      {"smiles": "O=C(COc1ccc(Cl)cc1)N1CCN(Cc2ccc3c(c2)OCO3)CC1", "activity, negative = cell killing": -28.6},
      {"smiles": "C[C@]12CCC(=O)C=C1[C@@H]1C[C@@H]1[C@H]1[C@@H]3[C@@H]4C[C@@H]4[C@@]4(CCC(=O)O4)[C@@]3(C)CC[C@@H]12", "activity, negative = cell killing": -9.23},
      {"smiles": "COc1cccc2c1C(=O)c1c(O)c3c(c(O)c1C2=O)C[C@@](O)(C(=O)CO)C[C@@H]3O[C@H]1C[C@H](N)[C@H](O)[C@H](C)O1", "activity, negative = cell killing": -1.75},
      {"smiles": "c1ccc(CNCCNCc2ccccc2)cc1", "activity, negative = cell killing": -12.2},
      {"smiles": "C=C1C[C@H]2[C@@H]3C=C(C)C4=CC(=O)CC[C@]4(C)[C@H]3CC[C@]2(C)[C@@]1(OC(C)=O)C(C)=O", "activity, negative = cell killing": -24.4}
    ]},
    {"test": "Drug repurposing screens with cells derived from glioblastoma tumor samples (AID 1345199); also: nearly all actives have a fitted effect of over 40% in size", "conditions": "GBM patient neurospheres viability, ATP luminescence, 48 h; at 46 µM (top of the series); tumour line A", "method_in_brief": "as §1", "units": {"activity, negative = cell killing": "%"}, "values": [
      {"smiles": "O=C1OCCN1/N=C/c1ccc([N+](=O)[O-])o1", "activity, negative = cell killing": -29.3},
      {"smiles": "CC(O)(P(=O)(O)O)P(=O)(O)O", "activity, negative = cell killing": -26.7},
      {"smiles": "C[C@H]1C[C@H]2[C@@H]3CCC4=CC(=O)C=C[C@]4(C)[C@@]3(Cl)[C@@H](O)C[C@]2(C)[C@@]1(O)C(=O)CO", "activity, negative = cell killing": -29.5},
      {"smiles": "COc1cccc2c1C(=O)c1c(O)c3c(c(O)c1C2=O)C[C@@](O)(C(=O)CO)C[C@@H]3O[C@H]1C[C@H](N)[C@H](O)[C@H](C)O1", "activity, negative = cell killing": -30.7}
    ]},
    {"test": "Drug repurposing screens with cells derived from glioblastoma tumor samples (AID 1345199); also: nearly all actives have a fitted effect of over 40% in size", "conditions": "GBM patient neurospheres viability, ATP luminescence, 48 h; at 46.1 µM (top of the series); tumour line C", "method_in_brief": "as §1", "units": {"activity, negative = cell killing": "%"}, "values": [
      {"smiles": "Cc1c(C)n(Cc2ccccc2)c2ccc(C(=O)OCCN(C)C)cc12", "activity, negative = cell killing": -16.7},
      {"smiles": "O=C1OCCN1/N=C/c1ccc([N+](=O)[O-])o1", "activity, negative = cell killing": 4.37},
      {"smiles": "CC(O)(P(=O)(O)O)P(=O)(O)O", "activity, negative = cell killing": -3.69},
      {"smiles": "Clc1ccc2c(c1)CCc1cccnc1C2=C1CCNCC1", "activity, negative = cell killing": 0.244},
      {"smiles": "COc1ccc(/C=C/C(=O)c2ccc(OC)cc2OC)cc1", "activity, negative = cell killing": -59.7},
      {"smiles": "COC1=CC(=O)C[C@@H](C)[C@]12Oc1c(Cl)c(OC)cc(OC)c1C2=O", "activity, negative = cell killing": -2.75},
      {"smiles": "C[C@H]1C[C@H]2[C@@H]3CCC4=CC(=O)C=C[C@]4(C)[C@@]3(Cl)[C@@H](O)C[C@]2(C)[C@@]1(O)C(=O)CO", "activity, negative = cell killing": -24.3},
      {"smiles": "C[C@]12CCC(=O)C=C1[C@@H]1C[C@@H]1[C@H]1[C@@H]3[C@@H]4C[C@@H]4[C@@]4(CCC(=O)O4)[C@@]3(C)CC[C@@H]12", "activity, negative = cell killing": -0.55},
      {"smiles": "COc1cccc2c1C(=O)c1c(O)c3c(c(O)c1C2=O)C[C@@](O)(C(=O)CO)C[C@@H]3O[C@H]1C[C@H](N)[C@H](O)[C@H](C)O1", "activity, negative = cell killing": -4.46},
      {"smiles": "c1ccc(CNCCNCc2ccccc2)cc1", "activity, negative = cell killing": -25.1},
      {"smiles": "C=C1C[C@H]2[C@@H]3C=C(C)C4=CC(=O)CC[C@]4(C)[C@H]3CC[C@]2(C)[C@@]1(OC(C)=O)C(C)=O", "activity, negative = cell killing": -11.9},
      {"smiles": "CN(C)CC/C=C1\\c2ccccc2Sc2ccc(Cl)cc21", "activity, negative = cell killing": -26.8},
      {"smiles": "CC(C)=CCC1C(=O)N(c2ccccc2)N(c2ccccc2)C1=O", "activity, negative = cell killing": 3.79}
    ]}
  ]
}
